Experimental data reported in ChEMBL document CHEMBL1961873, “Compounds: GSK PKIS; Assays: Nanosyn kinase panel” (2012).

Experiments:
[1] = biological target: T1, Inhibitor of nuclear factor kappa-B kinase subunit epsilon (Homo sapiens) (UniProt Q14164); details: at 1 µM;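 also: reported values are averaged percent inhibition figures against human IKKε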
T1 sequence (whole entry): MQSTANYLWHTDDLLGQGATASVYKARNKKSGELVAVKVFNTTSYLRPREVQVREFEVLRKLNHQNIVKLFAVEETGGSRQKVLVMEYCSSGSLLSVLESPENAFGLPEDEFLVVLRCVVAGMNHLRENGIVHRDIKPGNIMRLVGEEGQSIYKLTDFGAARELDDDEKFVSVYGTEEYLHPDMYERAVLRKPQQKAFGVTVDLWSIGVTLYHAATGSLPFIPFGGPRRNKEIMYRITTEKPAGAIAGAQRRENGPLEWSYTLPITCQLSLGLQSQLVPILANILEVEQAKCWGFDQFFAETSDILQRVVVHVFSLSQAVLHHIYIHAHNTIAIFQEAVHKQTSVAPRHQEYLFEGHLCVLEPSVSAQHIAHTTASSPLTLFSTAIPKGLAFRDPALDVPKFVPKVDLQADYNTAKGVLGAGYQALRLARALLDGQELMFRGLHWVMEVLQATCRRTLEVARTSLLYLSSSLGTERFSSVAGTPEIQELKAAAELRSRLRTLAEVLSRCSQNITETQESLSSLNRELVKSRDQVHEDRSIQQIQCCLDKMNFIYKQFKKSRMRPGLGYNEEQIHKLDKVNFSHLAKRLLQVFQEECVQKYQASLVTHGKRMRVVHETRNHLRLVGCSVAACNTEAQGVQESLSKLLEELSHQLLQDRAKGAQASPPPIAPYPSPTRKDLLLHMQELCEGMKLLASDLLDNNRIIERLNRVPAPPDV

[2] = biological target: T2, Serine/threonine-protein kinase Nek1 (Homo sapiens) (UniProt Q96PY6); details: at 0.1 µM
T2 sequence (whole entry): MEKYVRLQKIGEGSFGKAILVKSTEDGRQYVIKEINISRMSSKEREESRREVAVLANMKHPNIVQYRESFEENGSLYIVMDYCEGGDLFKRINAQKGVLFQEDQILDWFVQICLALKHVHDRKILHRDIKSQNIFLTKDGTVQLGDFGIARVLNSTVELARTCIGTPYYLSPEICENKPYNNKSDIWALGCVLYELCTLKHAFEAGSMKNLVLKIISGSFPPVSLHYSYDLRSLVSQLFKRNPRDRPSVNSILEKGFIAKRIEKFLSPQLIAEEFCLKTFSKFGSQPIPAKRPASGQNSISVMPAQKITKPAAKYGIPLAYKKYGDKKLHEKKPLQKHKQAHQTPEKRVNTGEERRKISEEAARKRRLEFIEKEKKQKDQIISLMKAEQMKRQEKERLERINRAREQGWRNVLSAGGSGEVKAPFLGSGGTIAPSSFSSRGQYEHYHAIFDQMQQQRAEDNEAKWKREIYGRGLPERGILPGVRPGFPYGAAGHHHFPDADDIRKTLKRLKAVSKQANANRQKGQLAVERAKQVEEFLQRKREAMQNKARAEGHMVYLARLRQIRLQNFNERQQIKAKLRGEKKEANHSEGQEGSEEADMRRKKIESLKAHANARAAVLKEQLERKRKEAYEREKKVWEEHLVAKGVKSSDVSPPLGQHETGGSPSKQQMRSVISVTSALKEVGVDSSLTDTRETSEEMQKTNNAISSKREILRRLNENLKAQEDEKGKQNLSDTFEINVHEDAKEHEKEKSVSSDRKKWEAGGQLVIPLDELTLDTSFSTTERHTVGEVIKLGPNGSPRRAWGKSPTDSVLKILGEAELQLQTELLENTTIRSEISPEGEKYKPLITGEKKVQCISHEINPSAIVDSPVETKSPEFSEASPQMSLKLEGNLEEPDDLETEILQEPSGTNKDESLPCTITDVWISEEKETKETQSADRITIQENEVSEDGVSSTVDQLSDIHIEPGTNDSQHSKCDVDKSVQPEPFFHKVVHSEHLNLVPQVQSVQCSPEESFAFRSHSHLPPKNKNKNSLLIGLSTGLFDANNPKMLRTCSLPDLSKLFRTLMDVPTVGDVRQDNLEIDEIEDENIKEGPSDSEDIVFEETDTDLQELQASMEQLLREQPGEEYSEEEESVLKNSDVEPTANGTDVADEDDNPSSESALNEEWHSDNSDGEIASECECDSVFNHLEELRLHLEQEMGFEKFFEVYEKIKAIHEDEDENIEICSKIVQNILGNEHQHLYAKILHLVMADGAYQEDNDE

[3] = biological target: T2, Serine/threonine-protein kinase Nek1 (Homo sapiens); details: at 1 µM
[4] = biological target: T3, Serine/threonine-protein kinase Nek2 (Homo sapiens) (UniProt P51955); details: at 0.1 µM
T3 sequence (whole entry): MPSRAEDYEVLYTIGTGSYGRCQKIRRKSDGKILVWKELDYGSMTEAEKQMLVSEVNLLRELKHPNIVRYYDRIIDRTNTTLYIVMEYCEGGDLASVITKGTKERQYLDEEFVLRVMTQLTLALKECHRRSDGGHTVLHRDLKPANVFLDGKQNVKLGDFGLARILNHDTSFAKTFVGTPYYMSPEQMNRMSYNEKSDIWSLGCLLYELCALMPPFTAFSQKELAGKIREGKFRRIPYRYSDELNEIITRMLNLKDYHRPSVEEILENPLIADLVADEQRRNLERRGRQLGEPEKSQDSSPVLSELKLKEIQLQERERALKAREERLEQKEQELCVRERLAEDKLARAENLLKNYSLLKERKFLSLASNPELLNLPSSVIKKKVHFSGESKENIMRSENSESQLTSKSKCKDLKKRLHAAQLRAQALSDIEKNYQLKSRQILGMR

[5] = biological target: T3, Serine/threonine-protein kinase Nek2 (Homo sapiens); details: at 1 µM
[6] = biological target: Serine/threonine-protein kinase Nek6 (Homo sapiens) (UniProt Q9HC98); details: at 0.1 µM
[7] = biological target: Serine/threonine-protein kinase Nek6 (Homo sapiens) (UniProt Q9HC98); details: at 1 µM
[8] = biological target: Serine/threonine-protein kinase Nek7 (Homo sapiens) (UniProt Q8TDX7); details: at 0.1 µM
[9] = biological target: Serine/threonine-protein kinase Nek7 (Homo sapiens) (UniProt Q8TDX7); details: at 1 µM
[10] = biological target: T4, Serine/threonine-protein kinase Nek9 (Homo sapiens) (UniProt Q8TD19); details: at 0.1 µM
T4 sequence (whole entry): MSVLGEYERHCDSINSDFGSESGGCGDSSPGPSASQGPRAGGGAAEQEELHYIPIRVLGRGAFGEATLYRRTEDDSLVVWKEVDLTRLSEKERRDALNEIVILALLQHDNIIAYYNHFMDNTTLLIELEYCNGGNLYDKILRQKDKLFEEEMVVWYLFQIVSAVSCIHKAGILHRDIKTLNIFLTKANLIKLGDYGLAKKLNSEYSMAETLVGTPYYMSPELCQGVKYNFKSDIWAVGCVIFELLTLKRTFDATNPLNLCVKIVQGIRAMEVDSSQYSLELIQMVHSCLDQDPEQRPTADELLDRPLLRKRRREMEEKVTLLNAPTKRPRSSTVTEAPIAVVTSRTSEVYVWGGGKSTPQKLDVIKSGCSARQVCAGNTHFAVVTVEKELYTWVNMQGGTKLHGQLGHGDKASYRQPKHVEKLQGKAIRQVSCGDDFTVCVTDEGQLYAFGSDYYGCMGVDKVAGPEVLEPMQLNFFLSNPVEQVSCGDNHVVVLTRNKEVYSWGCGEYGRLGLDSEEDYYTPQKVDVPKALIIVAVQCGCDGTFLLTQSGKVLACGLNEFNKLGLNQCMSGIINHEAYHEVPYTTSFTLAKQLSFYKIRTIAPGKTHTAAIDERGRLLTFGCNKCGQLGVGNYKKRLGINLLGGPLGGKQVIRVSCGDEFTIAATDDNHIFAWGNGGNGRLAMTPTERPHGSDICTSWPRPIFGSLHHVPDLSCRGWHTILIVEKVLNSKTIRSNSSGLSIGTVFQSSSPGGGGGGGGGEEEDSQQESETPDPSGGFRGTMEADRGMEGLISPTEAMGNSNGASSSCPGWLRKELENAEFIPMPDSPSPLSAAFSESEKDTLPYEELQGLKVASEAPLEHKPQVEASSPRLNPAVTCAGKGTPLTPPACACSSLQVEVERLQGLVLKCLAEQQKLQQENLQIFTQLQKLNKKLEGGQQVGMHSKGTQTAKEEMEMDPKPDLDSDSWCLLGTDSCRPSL

[11] = biological target: T4, Serine/threonine-protein kinase Nek9 (Homo sapiens); details: at 1 µM
[12] = biological target: Serine/threonine-protein kinase PLK1 (Homo sapiens) (UniProt P53350); details: at 0.1 µM
[13] = biological target: Serine/threonine-protein kinase PLK1 (Homo sapiens) (UniProt P53350); details: at 1 µM
[14] = biological target: T5, Dual specificity protein kinase TTK (Homo sapiens) (UniProt P33981); details: at 0.1 µM
T5 sequence (whole entry): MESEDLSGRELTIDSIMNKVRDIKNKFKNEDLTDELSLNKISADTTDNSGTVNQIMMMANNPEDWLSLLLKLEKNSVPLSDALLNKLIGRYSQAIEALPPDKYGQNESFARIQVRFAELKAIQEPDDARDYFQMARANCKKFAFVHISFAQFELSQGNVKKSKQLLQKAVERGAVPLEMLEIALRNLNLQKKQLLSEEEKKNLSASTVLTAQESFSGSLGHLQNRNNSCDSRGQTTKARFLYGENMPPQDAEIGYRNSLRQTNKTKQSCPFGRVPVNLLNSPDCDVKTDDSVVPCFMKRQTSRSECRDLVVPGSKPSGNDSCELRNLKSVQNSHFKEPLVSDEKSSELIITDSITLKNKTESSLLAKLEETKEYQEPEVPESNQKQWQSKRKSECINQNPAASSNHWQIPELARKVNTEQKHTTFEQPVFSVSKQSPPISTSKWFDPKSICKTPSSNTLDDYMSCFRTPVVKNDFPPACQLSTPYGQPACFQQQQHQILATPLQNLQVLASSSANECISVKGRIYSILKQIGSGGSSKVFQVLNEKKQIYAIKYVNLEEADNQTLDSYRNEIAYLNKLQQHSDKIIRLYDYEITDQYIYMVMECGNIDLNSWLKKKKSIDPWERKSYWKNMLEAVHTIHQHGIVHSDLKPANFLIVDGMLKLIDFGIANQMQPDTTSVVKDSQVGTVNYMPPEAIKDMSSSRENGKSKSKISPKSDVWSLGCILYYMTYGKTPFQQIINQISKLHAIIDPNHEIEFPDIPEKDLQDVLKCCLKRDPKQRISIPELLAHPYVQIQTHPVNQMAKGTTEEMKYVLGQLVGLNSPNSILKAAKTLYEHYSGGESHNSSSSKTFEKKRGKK

[15] = system: T6, Receptor-type tyrosine-protein kinase FLT3 (Homo sapiens), P36888 [D835Y]; details: at 1 µM
T6 sequence (whole entry): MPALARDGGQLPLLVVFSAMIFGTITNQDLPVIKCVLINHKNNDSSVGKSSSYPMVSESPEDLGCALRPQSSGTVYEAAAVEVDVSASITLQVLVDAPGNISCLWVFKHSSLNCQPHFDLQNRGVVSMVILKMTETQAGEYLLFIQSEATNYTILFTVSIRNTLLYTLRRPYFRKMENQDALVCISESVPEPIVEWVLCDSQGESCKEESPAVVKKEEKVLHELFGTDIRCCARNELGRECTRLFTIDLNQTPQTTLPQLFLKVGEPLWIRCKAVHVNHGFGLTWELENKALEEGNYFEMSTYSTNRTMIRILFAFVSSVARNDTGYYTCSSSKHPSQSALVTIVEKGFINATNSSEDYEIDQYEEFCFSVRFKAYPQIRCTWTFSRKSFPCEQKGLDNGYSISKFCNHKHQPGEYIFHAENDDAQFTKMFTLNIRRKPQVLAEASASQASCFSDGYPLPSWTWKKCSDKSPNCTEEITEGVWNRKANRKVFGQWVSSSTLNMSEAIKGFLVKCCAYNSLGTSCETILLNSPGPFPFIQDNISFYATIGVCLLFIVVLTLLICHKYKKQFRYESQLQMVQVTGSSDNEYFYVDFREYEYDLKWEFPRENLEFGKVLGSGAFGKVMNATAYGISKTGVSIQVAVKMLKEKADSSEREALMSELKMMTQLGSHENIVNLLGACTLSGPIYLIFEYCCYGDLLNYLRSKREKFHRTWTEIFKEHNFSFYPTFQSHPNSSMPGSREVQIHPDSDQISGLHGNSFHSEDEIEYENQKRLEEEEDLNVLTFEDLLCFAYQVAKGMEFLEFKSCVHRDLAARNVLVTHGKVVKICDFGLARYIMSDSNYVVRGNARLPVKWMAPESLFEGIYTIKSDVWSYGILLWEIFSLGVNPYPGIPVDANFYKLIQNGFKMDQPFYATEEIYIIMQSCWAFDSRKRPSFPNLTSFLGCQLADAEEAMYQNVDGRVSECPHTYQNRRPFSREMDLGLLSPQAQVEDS

[16] = biological target: Vascular endothelial growth factor receptor 3 (Homo sapiens) (UniProt P35916); details: at 0.1 µM
[17] = biological target: Vascular endothelial growth factor receptor 3 (Homo sapiens) (UniProt P35916); details: at 1 µM
[18] = biological target: Macrophage colony-stimulating factor 1 receptor (Homo sapiens) (UniProt P07333); details: at 0.1 µM
[19] = biological target: Macrophage colony-stimulating factor 1 receptor (Homo sapiens) (UniProt P07333); details: at 1 µM
[20] = biological target: Tyrosine-protein kinase Fyn (Homo sapiens) (UniProt P06241); details: at 0.1 µM
Chain of Tyrosine-protein kinase Fyn (Homo sapiens) (P06241 2-537 limits assumed): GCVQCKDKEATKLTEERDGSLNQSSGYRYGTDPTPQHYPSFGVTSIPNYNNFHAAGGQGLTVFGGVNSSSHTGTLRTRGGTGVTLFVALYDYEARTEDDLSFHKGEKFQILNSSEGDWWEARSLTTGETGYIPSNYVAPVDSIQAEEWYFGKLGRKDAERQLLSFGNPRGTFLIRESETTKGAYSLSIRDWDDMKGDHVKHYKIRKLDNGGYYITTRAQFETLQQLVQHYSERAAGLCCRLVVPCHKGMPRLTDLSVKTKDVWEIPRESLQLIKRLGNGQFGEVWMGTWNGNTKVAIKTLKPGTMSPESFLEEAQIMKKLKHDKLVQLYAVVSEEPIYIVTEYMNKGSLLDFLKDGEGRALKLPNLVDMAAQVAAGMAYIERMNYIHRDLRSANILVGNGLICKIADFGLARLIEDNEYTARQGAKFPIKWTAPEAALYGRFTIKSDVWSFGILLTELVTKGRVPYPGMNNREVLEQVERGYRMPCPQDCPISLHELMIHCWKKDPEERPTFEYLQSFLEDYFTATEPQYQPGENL

Chain of Serine/threonine-protein kinase Nek7 (Homo sapiens) (Q8TDX7 whole entry, looked up): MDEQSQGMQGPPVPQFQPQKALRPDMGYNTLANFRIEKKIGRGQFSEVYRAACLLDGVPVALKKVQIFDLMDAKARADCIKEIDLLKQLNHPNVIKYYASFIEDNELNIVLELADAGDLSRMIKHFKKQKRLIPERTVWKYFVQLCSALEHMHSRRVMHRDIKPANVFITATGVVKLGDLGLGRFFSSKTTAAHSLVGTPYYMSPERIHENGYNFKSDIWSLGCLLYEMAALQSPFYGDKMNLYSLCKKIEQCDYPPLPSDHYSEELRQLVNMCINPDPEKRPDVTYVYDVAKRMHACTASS
Chain of Macrophage colony-stimulating factor 1 receptor (Homo sapiens) (P07333 whole entry): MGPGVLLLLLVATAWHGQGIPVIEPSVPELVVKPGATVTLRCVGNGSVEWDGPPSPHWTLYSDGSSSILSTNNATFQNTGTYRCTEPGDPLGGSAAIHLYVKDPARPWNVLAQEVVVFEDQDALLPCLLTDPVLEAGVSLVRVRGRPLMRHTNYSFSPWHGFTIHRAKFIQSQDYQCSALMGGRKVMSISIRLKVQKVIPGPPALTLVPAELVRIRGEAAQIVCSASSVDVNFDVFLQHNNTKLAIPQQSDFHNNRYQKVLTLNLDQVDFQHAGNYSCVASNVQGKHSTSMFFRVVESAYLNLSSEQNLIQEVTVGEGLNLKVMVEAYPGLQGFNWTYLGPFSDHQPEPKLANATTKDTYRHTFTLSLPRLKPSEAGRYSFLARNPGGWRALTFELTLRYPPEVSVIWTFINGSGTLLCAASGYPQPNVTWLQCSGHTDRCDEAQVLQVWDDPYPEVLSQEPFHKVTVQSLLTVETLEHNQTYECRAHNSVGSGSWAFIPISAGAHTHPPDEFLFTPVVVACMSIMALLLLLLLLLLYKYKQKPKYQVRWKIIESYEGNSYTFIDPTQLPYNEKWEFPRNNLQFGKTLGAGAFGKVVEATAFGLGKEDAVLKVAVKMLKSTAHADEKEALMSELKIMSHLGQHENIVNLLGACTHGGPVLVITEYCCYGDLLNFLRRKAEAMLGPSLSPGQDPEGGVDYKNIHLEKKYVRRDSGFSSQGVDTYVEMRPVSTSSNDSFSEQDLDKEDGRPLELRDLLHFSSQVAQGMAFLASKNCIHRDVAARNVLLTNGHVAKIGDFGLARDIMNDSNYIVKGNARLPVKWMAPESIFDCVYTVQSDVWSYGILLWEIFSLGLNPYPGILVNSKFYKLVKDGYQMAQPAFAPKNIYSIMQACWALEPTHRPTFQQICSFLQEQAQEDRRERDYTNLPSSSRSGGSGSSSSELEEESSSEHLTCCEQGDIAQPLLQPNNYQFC
Chain of Vascular endothelial growth factor receptor 3 (Homo sapiens) (P35916 whole entry): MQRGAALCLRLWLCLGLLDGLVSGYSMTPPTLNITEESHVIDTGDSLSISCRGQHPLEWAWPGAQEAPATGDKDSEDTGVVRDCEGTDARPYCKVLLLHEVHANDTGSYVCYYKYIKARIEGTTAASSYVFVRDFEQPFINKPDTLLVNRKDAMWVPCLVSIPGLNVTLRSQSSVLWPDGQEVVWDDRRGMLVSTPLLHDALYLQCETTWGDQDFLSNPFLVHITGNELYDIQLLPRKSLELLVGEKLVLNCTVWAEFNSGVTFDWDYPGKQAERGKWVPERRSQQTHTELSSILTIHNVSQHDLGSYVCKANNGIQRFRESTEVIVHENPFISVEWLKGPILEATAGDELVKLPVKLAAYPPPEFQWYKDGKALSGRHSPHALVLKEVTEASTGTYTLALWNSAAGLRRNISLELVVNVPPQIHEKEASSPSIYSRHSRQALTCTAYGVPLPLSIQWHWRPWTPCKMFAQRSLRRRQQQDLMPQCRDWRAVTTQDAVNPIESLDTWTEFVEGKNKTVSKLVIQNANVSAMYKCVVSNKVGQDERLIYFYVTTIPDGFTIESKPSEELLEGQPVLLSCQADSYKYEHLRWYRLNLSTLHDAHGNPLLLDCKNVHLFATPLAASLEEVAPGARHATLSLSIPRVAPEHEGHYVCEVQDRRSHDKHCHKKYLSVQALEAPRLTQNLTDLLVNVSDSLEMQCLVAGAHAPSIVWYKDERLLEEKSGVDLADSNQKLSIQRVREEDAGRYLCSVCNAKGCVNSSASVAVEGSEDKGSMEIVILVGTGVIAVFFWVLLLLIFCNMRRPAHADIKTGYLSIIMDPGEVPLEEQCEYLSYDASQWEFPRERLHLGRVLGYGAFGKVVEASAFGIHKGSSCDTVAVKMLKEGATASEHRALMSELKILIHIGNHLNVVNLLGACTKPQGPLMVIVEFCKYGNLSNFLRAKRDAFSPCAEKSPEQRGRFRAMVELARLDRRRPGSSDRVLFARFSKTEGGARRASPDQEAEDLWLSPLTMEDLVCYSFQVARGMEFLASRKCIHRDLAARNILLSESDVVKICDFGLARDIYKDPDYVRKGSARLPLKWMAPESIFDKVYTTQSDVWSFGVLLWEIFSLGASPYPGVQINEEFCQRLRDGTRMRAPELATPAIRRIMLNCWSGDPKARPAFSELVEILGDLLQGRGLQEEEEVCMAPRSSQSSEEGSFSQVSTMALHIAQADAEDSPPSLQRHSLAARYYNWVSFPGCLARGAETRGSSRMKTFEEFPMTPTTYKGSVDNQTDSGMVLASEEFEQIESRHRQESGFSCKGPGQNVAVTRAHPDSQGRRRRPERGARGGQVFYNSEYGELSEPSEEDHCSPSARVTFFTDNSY
Chain of Serine/threonine-protein kinase PLK1 (Homo sapiens) (P53350 whole entry): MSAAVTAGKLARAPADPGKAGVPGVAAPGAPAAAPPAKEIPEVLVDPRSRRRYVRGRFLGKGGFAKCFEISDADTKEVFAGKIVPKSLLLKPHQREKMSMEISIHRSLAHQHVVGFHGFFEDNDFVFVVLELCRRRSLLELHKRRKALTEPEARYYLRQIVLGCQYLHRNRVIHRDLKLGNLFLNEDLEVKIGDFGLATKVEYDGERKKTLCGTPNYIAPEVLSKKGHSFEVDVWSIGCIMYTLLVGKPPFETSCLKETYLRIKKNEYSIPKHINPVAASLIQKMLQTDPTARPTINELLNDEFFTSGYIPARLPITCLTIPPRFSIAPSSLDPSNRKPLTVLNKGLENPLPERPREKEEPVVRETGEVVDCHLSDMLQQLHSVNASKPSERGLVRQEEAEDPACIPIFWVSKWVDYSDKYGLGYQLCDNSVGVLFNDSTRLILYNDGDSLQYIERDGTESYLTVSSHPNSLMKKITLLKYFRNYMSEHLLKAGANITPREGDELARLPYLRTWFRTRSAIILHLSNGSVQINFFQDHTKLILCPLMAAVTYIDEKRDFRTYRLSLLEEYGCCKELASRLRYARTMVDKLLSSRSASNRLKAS
Chain of Serine/threonine-protein kinase Nek6 (Homo sapiens) (Q9HC98 whole entry): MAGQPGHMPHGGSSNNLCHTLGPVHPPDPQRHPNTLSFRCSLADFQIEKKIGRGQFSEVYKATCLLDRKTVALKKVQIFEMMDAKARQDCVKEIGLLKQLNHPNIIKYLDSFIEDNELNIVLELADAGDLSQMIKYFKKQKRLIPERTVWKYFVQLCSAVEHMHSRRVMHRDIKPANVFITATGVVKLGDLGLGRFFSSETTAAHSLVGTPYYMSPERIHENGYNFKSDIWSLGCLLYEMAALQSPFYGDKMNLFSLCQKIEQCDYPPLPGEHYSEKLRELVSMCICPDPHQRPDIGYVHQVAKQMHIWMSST

CCCNc1cccc(-n2ncc3c(N/N=C/c4ccncc4)ncnc32)c1
inhibition [1]: 13.4% | inhibition [2]: 0.28% | inhibition [3]: 7.87% | inhibition [4]: -1.07% | inhibition [5]: 0.85% | inhibition [6]: 4.08% | inhibition [7]: 2.63% | inhibition [8]: -1.02% | inhibition [9]: -0.91% | inhibition [10]: 1.01% | inhibition [11]: 0.45% | inhibition [12]: -0.12% | inhibition [13]: 0.93% | inhibition [14]: 4% | inhibition [15]: 31.9% | inhibition [16]: 11.3% | inhibition [17]: 40.7% | inhibition [18]: 3.81% | inhibition [19]: 17.6% | inhibition [20]: 8.6%

N#Cc1ccc2c(-c3ccnc(NC4CC4)n3)c(-c3ccc(F)cc3)nn2c1
inhibition [1]: 3.7% | inhibition [2]: 0.87% | inhibition [3]: 2.03% | inhibition [4]: 2.22% | inhibition [5]: 1.83% | inhibition [6]: 1.63% | inhibition [7]: 1.52% | inhibition [8]: 1.73% | inhibition [9]: 2.38% | inhibition [10]: 3.27% | inhibition [11]: 4.02% | inhibition [12]: 2.66% | inhibition [13]: 0.98% | inhibition [14]: 2.64% | inhibition [15]: 4.7% | inhibition [16]: -1.37% | inhibition [17]: 4.18% | inhibition [18]: -2.75% | inhibition [19]: 4.65% | inhibition [20]: -0.41%
